# Assay results taken from PubChem BioAssay (NCATS).
# Where “and” joins values, the source holds several entries; their conditions need not be identical. Identical values can stand only once. Records with an inconclusive call do not appear. Calls of active or inactive are those of the source. Calls come from the whole dose curve; as a rule, active = well fitted curve in the direction sought with a large enough effect; inconclusive = small, poorly fitted or top-dose-only effect, or another doubt; inactive = no such curve, though single readings can be large; an effect the other way counts as inactive or inconclusive.
# Biological target: Peroxisome proliferator-activated receptor alpha (Homo sapiens) (UniProt Q07869)
# Sequence (Q07869 whole entry, looked up): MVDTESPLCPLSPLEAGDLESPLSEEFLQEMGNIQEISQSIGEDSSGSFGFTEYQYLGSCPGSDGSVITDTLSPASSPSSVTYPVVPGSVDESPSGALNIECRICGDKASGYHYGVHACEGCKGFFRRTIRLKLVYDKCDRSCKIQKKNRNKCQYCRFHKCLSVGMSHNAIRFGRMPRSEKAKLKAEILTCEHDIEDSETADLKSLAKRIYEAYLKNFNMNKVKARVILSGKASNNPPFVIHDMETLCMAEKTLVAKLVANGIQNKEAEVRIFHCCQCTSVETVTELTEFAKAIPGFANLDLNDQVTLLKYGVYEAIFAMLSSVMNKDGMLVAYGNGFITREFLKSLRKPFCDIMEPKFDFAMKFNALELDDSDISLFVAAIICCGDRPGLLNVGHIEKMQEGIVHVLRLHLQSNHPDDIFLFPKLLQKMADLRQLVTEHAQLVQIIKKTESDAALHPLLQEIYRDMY
# Experiment: qHTS assay for small molecule agonists of the peroxisome proliferator-activated receptor alpha (PPARalpha) signaling pathway (AID 651778); for max response: % of control where 0% means no effect
# Conditions: PathHunter PPARalpha complementation, chemiluminescence, 6 h; max response: stronger effect = higher value
# Summary of the method: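 Cells plated at 2,000/well and held overnight at 37 C, 5% CO2, then compound added by pin tool for 6 hr; after PathHunter detection reagent and 60 min at room temperature, chemiluminescence from enzyme complementation was read.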
# Potency is the fitted concentration of half-maximal effect.
SMILES,max response,Potency
CC(C)C(=O)Nc1ccc([N+](=O)[O-])c(C(F)(F)F)c1,-5.17% (inactive) and -3.96% (inactive),
COc1ccc2[nH]cc(CCNC(C)=O)c2c1,-3.03% (inactive) and -8.27% (inactive) and 0.529% (inactive),
COc1ccc2c(c1)c(CC(=O)O)c(C)n2C(=O)c1ccc(Cl)cc1,11.2% (inactive) and 10.8% (inactive),
NCCS(=O)(=O)O,5.59% (inactive),
O=c1c(-c2ccc(O)cc2)coc2cc(O)cc(O)c12,-1.44% (inactive) and -0.484% (inactive),
CCC1(c2ccccc2)C(=O)NCNC1=O,-5.03% (inactive) and -3.26% (inactive),
Cn1c(=O)c2[nH]cnc2n(C)c1=O,-1.61% (inactive),
O=C(CCCN1CCC(O)(c2ccc(Cl)cc2)CC1)c1ccc(F)cc1,-1.35% (inactive),
CC(C)(Oc1ccc(C2CC2(Cl)Cl)cc1)C(=O)O (stereo not given),,14.1 µM (active)
Cc1cn([C@H]2C=C[C@@H](CO)O2)c(=O)[nH]c1=O,1.44% (inactive) and 1.55% (inactive) and -0.234% (inactive),
NS(=O)(=O)c1cc2c(cc1Cl)NCNS2(=O)=O,-0.533% (inactive) and -1.17% (inactive),
CCOC(=O)C(C)(C)Oc1ccc(Cl)cc1,5.39% (inactive),
CN(C)CCOC(c1ccccc1)c1ccccc1,-3.61% (inactive),
N[C@@H](Cc1c[nH]c2ccc(O)cc12)C(=O)O,-1.51% (inactive),
CC(COc1ccccc1)N(CCCl)Cc1ccccc1 (stereo not given),-4.85% (inactive) and -2.28% (inactive),
Cc1ccc(-c2cc(C(F)(F)F)nn2-c2ccc(S(N)(=O)=O)cc2)cc1,3.54% (inactive),
Cn1cnc2c1c(=O)[nH]c(=O)n2C,-2.11% (inactive),

# Biological target: Nuclear receptor ROR-gamma (Homo sapiens) (UniProt P51449)
# Sequence (P51449 whole entry, looked up): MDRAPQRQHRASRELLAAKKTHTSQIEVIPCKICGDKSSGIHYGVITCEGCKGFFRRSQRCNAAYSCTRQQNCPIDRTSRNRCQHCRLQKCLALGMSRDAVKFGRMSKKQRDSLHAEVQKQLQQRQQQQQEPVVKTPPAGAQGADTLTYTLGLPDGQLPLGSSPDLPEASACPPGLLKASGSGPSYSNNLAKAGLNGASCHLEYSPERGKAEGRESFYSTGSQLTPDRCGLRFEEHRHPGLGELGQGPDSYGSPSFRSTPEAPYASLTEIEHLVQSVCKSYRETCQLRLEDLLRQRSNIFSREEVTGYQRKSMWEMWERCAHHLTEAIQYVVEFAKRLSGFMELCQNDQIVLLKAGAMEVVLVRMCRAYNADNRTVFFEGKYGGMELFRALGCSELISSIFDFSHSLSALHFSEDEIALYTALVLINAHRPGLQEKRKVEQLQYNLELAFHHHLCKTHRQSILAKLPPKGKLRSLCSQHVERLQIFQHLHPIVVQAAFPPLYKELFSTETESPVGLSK
# Experiment: qHTS assay for small molecule antagonists of the retinoid-related orphan receptor gamma (ROR-gamma) signaling pathway (AID 651802); note: nearly all actives have a fitted effect of over 60% in size
# Conditions: ROR-gamma antagonist cell reporter assay; series mostly up to 92.2 µM
# Summary of the method: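 Antagonism is scored as a fall in luminescence from a RORE-luciferase reporter in CHO cells expressing ROR under a TET-inducible promoter, measured 16hr after doxycycline induction in the presence of compound.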
row,SMILES,Potency
1,Clc1ccc(C(c2ccccc2Cl)C(Cl)Cl)cc1 (stereo not given),33.5 µM (active)
2,Cn1c(=O)c2c(ncn2C)n(C)c1=O,inactive
3,CC(C)NCC(O)c1ccc(O)c(O)c1 (stereo not given),inactive
4,Cc1cn([C@H]2C[C@H](N=[N+]=[N-])[C@@H](CO)O2)c(=O)[nH]c1=O,inactive
5,Nc1ccn([C@H]2CC[C@@H](CO)O2)c(=O)n1,inactive
6,O=c1[nH]cc(F)c(=O)[nH]1,inactive
7,Nc1c2c(nc3ccccc13)CCCC2,inactive
8,COc1ccc2[nH]cc(CCNC(C)=O)c2c1,inactive
9,NCCS(=O)(=O)O,inactive
10,O=c1c(-c2ccc(O)cc2)coc2cc(O)cc(O)c12,inactive
11,CCC1(c2ccccc2)C(=O)NCNC1=O,inactive
12,Cc1cn([C@H]2C=C[C@@H](CO)O2)c(=O)[nH]c1=O,inactive
13,NS(=O)(=O)c1cc2c(cc1Cl)NCNS2(=O)=O,inactive
